In the supplement of paper PMC10981050:
Values joined by “and” are separate entries in the source; they are usually repeats but may differ in a detail not shown here. Identical values can stand only once. Counter-ions that a name gives are not always drawn.

Tests used:
Test in all cases: cell viability relative to vehicle control; higher = less cytotoxic
Details in all cases: 10 µM
K562 = system: K562
Procedure, shortened: (§1)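 Each screen used CRISPR-edited mutant and wild-type clones from four leukaemia lines. Compounds were acoustically dispensed at a single 10 µM dose, and CellTiter-Glo luminescence was read after 48 h with the supernatant first removed. Viability was analysed in Genedata Screener and given as percent of the on-plate vehicle control.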

MARIMO = system: MARIMO
Procedure, shortened: as §1

MOLM14 = system: MOLM14
Procedure, shortened: as §1

OCI-AML2 = system: OCI-AML2
Procedure, shortened: as §1

SMILES | cell viability (K562; SRSF2 genotype: SRSF2 P95H/wt) | cell viability (K562; SRSF2 genotype: SRSF2 wt/wt) | cell viability (MARIMO; SRSF2 genotype: SRSF2 P95H/wt) | cell viability (MARIMO; SRSF2 genotype: SRSF2 wt/wt) | cell viability (MOLM14; SRSF2 genotype: SRSF2 P95H/wt) | cell viability (MOLM14; SRSF2 genotype: SRSF2 wt/wt) | cell viability (OCI-AML2; SRSF2 genotype: P95H/wt) | cell viability (OCI-AML2; SRSF2 genotype: wt/wt)
Cc1cc(-c2ncc(CC(=O)Nc3ccc(-c4cnccn4)cn3)cc2C)ccn1 | 73.5% and 84.3% | 81.2% | 81.6% | 70% | 48.8% | 51.1% | 54.8% | 63.5%
CCCCCCCCCCCCCCCC(=O)N[C@@H](CCSC)C(=O)NCC(=O)N[C@@H](Cc1ccc(O)cc1)C(=O)N[C@@H](CCC(N)=O)C(=O)N[C@@H](CCCCN)C(=O)N[C@@H](CCCCN)C(=O)N[C@@H](CC(C)C)C(=O)N[C@@H](CCCNC(=N)N)C(=O)N[C@@H](CO)C(=O)N[C@@H](CCSC)C(=O)N[C@H](C(=O)N[C@@H](CC(=O)O)C(=O)N[C@@H](CCCCN)C(=O)N[C@@H](Cc1ccc(O)cc1)C(=O)N[C@@H](CCCNC(=N)N)C(=O)N[C@@H](CC(C)C)C(=O)O)[C@@H](C)O | 90.8% and 92.9% | 90% | 76.6% | 82.2% | 58.6% | 72.7% | 75.1% | 94.9%
c1ccc2c(Oc3nc(Nc4ccc(N5CCOCC5)cc4)c4ncn(C5CCCCC5)c4n3)cccc2c1 [Purmorphamine] | 91.9% and 105% | 98.2% | 86.5% | 94.4% | 45.9% | 48.7% | 58.9% | 64%
CC[C@H]1OC(=O)[C@H](C)[C@@H](O[C@H]2C[C@@](C)(OC)[C@@H](O)[C@H](C)O2)[C@H](C)[C@@H](O[C@@H]2O[C@H](C)C[C@H](N(C)C)[C@H]2O)[C@](C)(OC)C[C@@H](C)C(=O)[C@H](C)[C@@H](O)[C@]1(C)O [Clarithromycin (Biaxin, Klacid)] | 105% and 111% | 107% | 99% | 102% | 99.6% | 104% | 108% | 91.7%
CC[C@H](C)C(=O)O[C@H]1C[C@H](O)C=C2C=C[C@H](C)[C@H](CC[C@@H](O)C[C@@H](O)CC(=O)O)[C@H]21 [Pravastatin sodium] | 103% and 97.3% | 92.3% | 95.2% | 103% | 104% | 102% | 91% | 105%
CNCc1ccc(C)c(NC(=O)c2ccc(Nc3nc(-c4ccccc4)c4ccccc4n3)cc2)c1 | 0.99% and 1.39% | 1.34% | 0.68% | 0.61% | 0.42% | 0.52% | 0.4% | 0.57%
C[C@]12CCC(=O)C=C1[C@@H]1C[C@@H]1[C@H]1[C@@H]3[C@@H]4C[C@@H]4[C@@]4(CCC(=O)O4)[C@@]3(C)CC[C@@H]12 [Drospirenone] | 83.3% and 90.5% | 83.3% | 82% | 91.8% | 83.8% | 89.2% | 101% | 92.7%
Cc1ccc(NC(=O)Nc2cc(C(F)(F)F)ccc2F)cc1Nc1ccc2c(c1)NC(=O)/C2=C\c1ccc[nH]1 | 75.2% and 70.9% | 62.1% | 84.4% | 92.2% | 86.5% | 94.4% | 74.4% | 70.1%
COc1ccc(Cn2c3ncnc4c(ncn4Cc4ccc(OC)cc4)c-3nc2=O)cc1 | 1.11% and 1.3% | 0.98% | 4.49% | 17.2% | 9.44% | 2.32% | 4.12% | 5.63%
CN1CCN2c3ccccc3Cc3ccccc3C2C1 (centres undefined) [Mianserin HCl] | 92.5% and 97.9% | 92.2% | 83.7% | 86.5% | 93.5% | 97.8% | 91.2% | 86.4%
O=c1c(O)c(-c2ccc(O)cc2O)oc2cc(O)cc(O)c12 [Morin hydrate (Aurantica)] | 94.3% and 106% | 106% | 108% | 108% | 107% | 107% | 107% | 102%
CN(CCOc1ccc(NS(C)(=O)=O)cc1)CCc1ccc(NS(C)(=O)=O)cc1 [Dofetilide (Tikosyn)] | 97.8% and 97% | 101% | 97% | 104% | 95.8% | 101% | 99% | 107%
Cc1cccc2c3c(ccc12)C1=C(C(=O)C3=O)[C@@H](C)CO1 [Dihydrotanshinone I] | 3.54% and 3.11% | 2.64% | 7.76% | 7.12% | 0.56% | 0.4% | 0.43% | 2.86%
N#CC(=C(O)c1ccc(Cl)cc1Cl)c1nc2ccccc2c(=O)[nH]1 [HPI-4 (Ciliobrevin A)] | 91.5% and 92.8% | 93.6% | 98.9% | 97% | 92.1% | 87.2% | 106% | 99.5%
CCOC(=O)/C=C\C(=O)OCC [Diethylmaleate] | 102% and 96.1% | 99.8% | 97.5% | 109% | 104% | 105% | 98.9% | 111%
Cc1ncc(NC(=O)c2cccc(C(F)(F)F)c2)cc1-c1cnc(OC2CCOCC2)c(N2CCOCC2)c1 | 61.6% and 73.4% | 71.2% | 41.2% | 40.3% | 48.2% | 40.7% | 30.6% | 39%
C=C1CCOC1=O [2-Methylenebutyrolactone] | 106% and 101% | 104% | 97.3% | 105% | 88.6% | 107% | 125% | 126%
C[C@@H](Nc1cc(F)cc(F)c1)c1cc(C(=O)N(C)C)cc2c(=O)cc(N3CCOCC3)oc12 | 87% and 91.9% | 85.5% | 52% | 47.3% | 42.3% | 51.1% | 25.5% | 37.4%
